Source: PubChem BioAssay AID588453 (National Center for Advancing Translational Sciences (NCATS), 2011)
Screen size: about 390,000 compounds; about 4,000 (1%) were called active. Another 4% or so got no clear call; they are omitted. The call rests on the fitted dose curve; in most records, active means well fitted inhibition curve with a large enough effect; inconclusive means small, poorly fitted or top-dose-only effect; inactive means no such curve, though single readings can be large or run the other way. The list comes from a sample in which actives are over-represented; it also holds similar structures and randomly drawn compounds. Where a call stands in place of a potency, no number is given.

Target: Thioredoxin reductase 1, cytoplasmic (Rattus norvegicus) (UniProt O89049)
Sequence (O89049 whole entry, looked up): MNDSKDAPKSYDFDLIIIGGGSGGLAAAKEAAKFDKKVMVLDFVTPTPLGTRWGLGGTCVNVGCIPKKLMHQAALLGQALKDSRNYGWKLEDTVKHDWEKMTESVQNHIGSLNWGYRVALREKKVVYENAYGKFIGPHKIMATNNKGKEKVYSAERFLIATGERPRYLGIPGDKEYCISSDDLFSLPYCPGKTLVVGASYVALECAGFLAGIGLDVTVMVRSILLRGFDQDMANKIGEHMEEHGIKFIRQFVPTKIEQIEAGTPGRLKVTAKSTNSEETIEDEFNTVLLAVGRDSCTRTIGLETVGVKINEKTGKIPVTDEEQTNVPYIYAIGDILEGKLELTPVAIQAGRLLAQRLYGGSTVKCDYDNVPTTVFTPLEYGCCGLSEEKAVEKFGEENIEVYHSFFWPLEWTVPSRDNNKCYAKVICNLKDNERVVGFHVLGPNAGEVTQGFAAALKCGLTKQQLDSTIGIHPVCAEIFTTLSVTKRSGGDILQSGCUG
Assay: qHTS Assay for Inhibitors of Mammalian Selenoprotein Thioredoxin Reductase 1 (TrxR1): qHTS; further: nearly all actives have a fitted effect of over 65% in size
Conditions: recombinant rTrxR1, NADPH fluorescence consumption, selenite substrate; series mostly up to 114 µM
In short: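 Rat TrxR1 (90 nM in the dispensed reagent) was pre-reduced with 400 uM NADPH for 5 min at room temperature, then incubated with compound for 15 min. After 400 uM selenite was added, NADPH fluorescence (Ex 340/Em 450 nm) was followed for 8 min.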
Potency means the concentration at half of the fitted maximal effect.

Row | Compound | Potency
1 | CCCc1nc2c([nH]1)C(c1cccnc1)C(C#N)=C(N)O2 (configuration not stated) | inactive
2 | COCOc1cc(O)c(C(=O)/C=C/c2ccc(OCOC)c(OCOC)c2)c(OCOC)c1 | inactive
3 | Cn1c(=O)oc2cc(S(=O)(=O)CCC(=O)NCCc3ccc(Cl)cc3)ccc21 | inactive
4 | CNc1ccc(-c2nc(-c3ccco3)no2)cc1[N+](=O)[O-] | inactive
5 | Cc1ccccc1CNC(=O)C1CCCN(S(=O)(=O)N(C)c2ccc(F)cc2)C1 (configuration not stated) | inactive
6 | Cc1nn(CC(=O)O)c(=O)c2cc3cc(F)ccc3n12 | inactive
7 | CS(=O)c1ccc(/C=C2\C=Cc3ccccc32)cc1 (configuration not stated) | inactive
8 | O=C(Nc1ccc(Cl)cc1)c1cnn2c1NC(=C1CC1)C=C2C(F)F | inactive
9 | O=C(Cn1c(=O)n(-c2ccc(F)cc2)c(=O)c2sc3ccccc3c21)NC1CCCC1 | inactive
10 | O=C(Nc1ccccc1Cl)N1CCC(CN2CCCCC2)CC1 | inactive
11 | COc1ccccc1NC(=O)c1cc(C2CC2)nc2c1c(C)nn2-c1ccc(C)cc1 | inactive
12 | Cc1ccc(Cl)cc1N(C)C(=O)C1CCCN(c2ncnc3onc(-c4ccc(F)cc4)c23)C1 (configuration not stated) | inactive
13 | O=C(NCCCN1CCOCC1)c1ccccc1NS(=O)(=O)c1ccc(F)cc1 | inactive
14 | Cc1ccc(/C([O-])=C(/C(=S)NCc2ccco2)[n+]2ccccc2)cc1[N+](=O)[O-] | 56.2 µM (active)
15 | CCC(=O)Nc1nnc(S(=O)(=O)N(CC(C)C)c2ccccc2)s1 | inactive
16 | COc1ccc(-c2nc(SCC(=O)N3CCCCC3C)n[nH]2)cc1 (configuration not stated) | inactive
17 | COc1ccc2c(c1OC)C(=O)OC2Nc1nc(-c2ccccc2)cs1 (configuration not stated) | 4.47 µM (active)
18 | Cc1ccc(C=O)cc1Cl | inactive
19 | C(=Nc1ccc(/C=C/c2ccnc3ccccc23)cc1)Nc1ccc(/C=C/c2ccnc3ccccc23)cc1 | inactive
20 | C[N+]1(CC(=O)c2cccs2)CCOCC1 | inactive
21 | O=C(Nc1cccc(Cl)c1)c1csnn1 | inactive
22 | Oc1ccc(Br)cc1C1C=C(c2ccc3c(c2)OCO3)NC(c2ccc(Cl)cc2)N1 (configuration not stated) | inactive
23 | COc1ccc(NC(=O)CSc2nc3ncccc3[nH]2)c(OC)c1 | inactive
24 | CCN1CCC2(CC1)N=C(c1ccc(F)cc1)C(=S)N2C(=O)c1ccc(C)cc1 | 15.8 µM (active)
25 | O=C(Nc1nc(-c2ccco2)c(-c2ccco2)s1)c1ccco1 | 28.2 µM (active)
26 | CCn1c(CNC(=O)C23CC4CC(CC(C4)C2)C3)nnc1SCC(=O)Nc1ccc(OC)cc1 | inactive

Row | Compound | Potency
27 | CCc1ccc(S(=O)(=O)N/N=C\c2ccc([N+](=O)[O-])o2)cc1 | 14.1 µM (active)
28 | COCCNC(=O)CSc1nc(-c2ccccc2)[nH]c1-c1ccc(C)cc1 | inactive
29 | CCOc1ccc(C(NC(=O)c2cc(OC)c(OC)c(OC)c2)c2cc(Cl)c3cccnc3c2O)cc1 (configuration not stated) | inactive
30 | COC(=O)c1ccc(NC(=O)CCc2c(C)nc3c(c(C)nn3-c3ccc(C)cc3)c2C)cc1 | inactive
31 | Cc1ccc(-c2nc(=N)sn2Cc2ccccc2)cc1 | inactive
32 | Cc1cccc(-c2nc(CS(=O)CC(=O)NC(C)CCc3ccccc3)c(C)o2)c1 (configuration not stated) | 17.8 µM (active)
33 | c1ccc(-c2nccc(-c3ccc(-n4cnc5ccccc54)cc3)n2)nc1 | inactive
34 | COc1ccc(CCNC(=O)c2nn(C)c3c2CSc2ccccc2-3)cc1OC | inactive
35 | COc1ccc(/C=C/c2ccccn2)cc1OC | inactive
36 | COc1ccc(N2CCN(C(=O)C3CCCN(C(=O)c4cc5sccc5n4C)C3)CC2)cc1 (configuration not stated) | inactive
37 | COc1ccc(N=C2C=CC(=O)O2)cc1 | 10 µM (active)
38 | Cc1ccc(SCC(CC(C)C)N2CCN(CCc3ccccc3)CCC2=O)cc1 (configuration not stated) | inactive
39 | COC(=O)C(CC(=O)Nc1cc(C)ccc1C)Nc1ccccc1OC (configuration not stated) | inactive
40 | O=C(COc1ccccc1Cl)Nc1ccc2nc(SCC(=O)N3CCCC3)sc2c1 | inactive
41 | CCOC(=O)c1cc2c(=O)n3ccccc3nc2n(CC2CCCO2)c1=NC(=O)c1ccc(C(C)(C)C)cc1 (configuration not stated) | inactive
42 | Cc1csc(NC(=O)C2CCN(S(=O)(=O)c3ccccc3)CC2)n1 | inactive
43 | Oc1ccc(CNc2ccccc2O)cc1 | 7.94 µM (active)
44 | Cc1cccc(-n2ncc(C(=O)N3CCC(C)CC3)c2C2CCN(C(=O)OC(C)(C)C)CC2)c1 | inactive
45 | COC(=O)C1=C(C)N(c2ccc(Br)cc2)C(=O)/C1=C\c1ccco1 | 50.1 µM (active)
46 | COCCNc1nnc(SCC(=O)NNC(=O)c2ccco2)s1 | inactive
47 | CC(=O)c1ccc[n+](C(C)CCC(C)[n+]2cccc(C(C)=O)c2)c1 (configuration not stated) | inactive
48 | Cc1ccc(CN(C(=O)COc2ccc(Cl)cc2C)C2CCS(=O)(=O)C2)o1 (configuration not stated) | inactive
49 | Clc1ccccc1CSc1nnc(-c2ccco2)c(-c2ccco2)n1 | 5.01 µM (active)
50 | O=C(NCc1ccccc1Cl)c1cccn1-c1nnc(N2CCCCC2)s1 | inactive
51 | O=C(Nc1cccnc1)c1cc2cc(Br)ccc2oc1=O | inactive
52 | CC(C)(C)N1CC(c2nc3ccccc3n2Cc2ccc(F)cc2)CC1=O (configuration not stated) | inactive

Row | Compound | Potency
53 | O=C(Nc1ccccc1)/C(=C\c1ccco1)NC(=O)c1ccco1 | 50.1 µM (active)
54 | CCOC(=O)c1ccc(NC2=CC(c3ccc(OCC)cc3)N(c3ccc(C(=O)OCC)cc3)C2=O)cc1 (configuration not stated) | inactive
55 | CN1C(=O)c2ccccc2Sc2ccc(NC(=O)Cc3ccc(Cl)cc3)cc21 | inactive
56 | COc1cc(NC(=O)c2noc3c2CSc2ccccc2-3)cc(OC)c1OC | 14.1 µM (active)
57 | COc1ccccc1NC(=O)CSc1nnc(-c2ccoc2C)n1CCc1ccccc1 | inactive
58 | CCc1ccc(NC(=O)N2CCN(C(=O)c3nsc4ccccc34)CC2)cc1 | inactive
59 | Cc1noc(/C=C/N(C)C)c1S(=O)(=O)N1CCCC(C(=O)Nc2cccc(F)c2)C1 (configuration not stated) | inactive
60 | Cc1nc2sc(C)c(C)n2c(=O)c1S(=O)(=O)NCCc1ccc(Cl)cc1 | inactive
61 | O=C(CCl)N(Cc1cccc([N+](=O)[O-])c1)c1cccc(Cl)c1 | 7.94 µM (active)
62 | CN(C)c1cccc2ccccc12 | inactive
63 | Cc1noc(C)c1NC(=O)Nc1cccc2c1O[C@H](CN(C)C(=O)Nc1ccccc1)[C@@H](C)CN([C@H](C)CO)C2=O | inactive
64 | COc1cc2nc(Cl)nc(NC3CC3)c2cc1OC | inactive
65 | CNC(=O)c1ccc(-c2nc(CN3CCc4ccccc43)c(C)o2)cc1 | inactive
66 | COc1ccc(-c2nc3c(c(SCC(=O)Nc4ccc(C(=O)O)cc4)n2)Cc2ccccc2O3)cc1 | inactive
67 | COc1cccc(CNC(=O)C(=O)NCC(c2cccs2)S(=O)(=O)c2ccccc2)c1 (configuration not stated) | inactive
68 | CCOc1ccc(N2C(=O)/C(=C/c3ccc(C)o3)N(C)C2=S)cc1 | 31.6 µM (active)
69 | Cc1ccc(Cn2c(C)nc3c(c2=O)c2nc4ccccc4nc2n3Cc2ccco2)cc1 | 10 µM (active)
70 | COc1cc(NC(=O)c2nc3ccccc3nc2C)cc(OC)c1OC | inactive
71 | O=C(CSc1oc(-c2ccc(F)cc2)nc1S(=O)(=O)c1ccc(Br)cc1)NC1CCCCC1 | inactive
72 | COc1ccc(N2C(=O)CC(Sc3n[nH]c(-c4ccc(C)cc4)n3)C2=O)cc1 (configuration not stated) | 5.01 µM (active)
73 | CN(C(=N)N)c1ccc(/C=C2\C=Cc3ccccc32)cc1 | inactive
74 | CCOc1ccc(NC(=S)NC(=O)/C=C/c2ccc(OC)cc2)c([N+](=O)[O-])c1 | inactive
75 | Cc1nnc(SCC(=O)NCc2cccs2)[nH]c1=O | inactive
76 | COc1ccc(NS(=O)(=O)c2cc3c4c(c2)CC(=O)N4CCC3)cc1Cl | inactive
77 | O=C(Nc1cccc(-c2nc3ccccc3o2)c1)c1cccc(Br)c1 | inactive
78 | COc1cc2ccccc2cc1C(=O)Nc1cccc(-c2nc3ccccc3o2)c1 | inactive

Row | Compound | Potency
79 | CCOc1ccccc1NC(=O)CCS(=O)(=O)c1cccc2nsnc12 | inactive
80 | S=c1[nH]c(=S)c2n[nH]nc2[nH]1 | 15.8 µM (active)
81 | Fc1cc(Br)ccc1NC(=S)Nc1cccnc1 | 50.1 µM (active)
82 | Cc1ccc(CCNC(=O)c2ccc3c(c2)N(Cc2cc(C)ccc2C)C(=O)c2ccccc2S3=O)cc1 (configuration not stated) | inactive
83 | CCOC(=O)CSc1nnc(CNC(=O)c2ccco2)n1-c1ccc(F)cc1 | inactive
84 | COc1ccc(C(=O)COC(=O)COc2ccc(C)c(C)c2)cc1 | inactive
85 | CCOc1ccc(C(=O)CCC(=O)NC2=NCCS2)cc1 | inactive
86 | Cc1ccc(NC(=O)C(=O)NCC(c2cccnc2)N2CCOCC2)cc1 (configuration not stated) | inactive
87 | OC[C@H]1O[C@@H](n2cnc3c(N[C@H]4CC5CCC4C5)ncnc32)[C@H](O)[C@@H]1O (some centres not stated) | inactive
88 | O=C(NCCCc1ccccc1)c1ccc2c(c1)sc1nc(-c3ccc(F)cc3)cn12 | inactive
89 | COc1cccc(C(=O)CC(=O)C(=O)Nc2ccc([N+](=O)[O-])cc2C)c1 | inactive
90 | COc1cccc(Cn2c(SCc3ccc(C(=O)N4CCCCC4)cc3)nc3ccncc32)c1 | inactive
91 | OCCNc1ncnc2oc(-c3ccco3)c(-c3ccco3)c12 | 50.1 µM (active)
92 | O=C1c2ccccc2C(=O)N1CCC(O)C[N+](=O)[O-] (configuration not stated) | 70.8 µM (active)
93 | Cc1cccc(NC(=O)COC(=O)c2ccccc2OCc2cccc(Br)c2)c1 | inactive
94 | CCOc1ccc(NC(=O)c2ncoc2-c2ccco2)cc1 | inactive
95 | O=C1[C@@H]2C(c3cccnc3)=NO[C@@H]2C(=O)N1c1ccc(Cl)cc1Cl | 70.8 µM (active)
96 | Cc1ccc(OCC(=O)Nc2cccc3c2CCCC3)cc1C | inactive
97 | CCn1cc(C(=O)NCc2ccccc2)c(=O)c2cc(S(=O)(=O)N3CCCCC3)ccc21 | inactive
98 | COCc1ccc(C(=O)N2CCc3c([nH]c4ccccc34)C2c2ccccn2)s1 (configuration not stated) | inactive
99 | COc1cc2nc(N3CCCN(C)CC3)nc(NC(C)C)c2cc1OC | inactive
100 | Cc1noc(C)c1NC(=O)Nc1ccc2c(c1)C(=O)N([C@H](C)CO)C[C@H](C)[C@@H](CN(C)C(=O)Nc1ccc(C(F)(F)F)cc1)O2 | inactive
101 | CCOc1ccc(N2C(=O)CN(c3cccc4ccccc34)C2=S)cc1 | inactive
102 | Cc1ccc(-c2cc(C(F)(F)F)c(C#N)c(SCC(=O)Nc3ccccc3)n2)cc1 | inactive
